# Measurements reported in PubChem BioAssay (NCI).
# Compounds without any hit were thinned out: in the full panel of roughly 83,000, 20% have a hit.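 In brief: 96-well plates, 48 h treatment, single concentration, percent growth endpoint.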 Values without a mark were called inactive. Activity calls are given as the source filed them. Rule for the calls: active = growth percent below 10; inactive = the rest.
# Test system: HL-60(TB) leukemia
# Test: NCI-60 one-dose screen, 48 h (100 = growth as untreated, 0 = no growth, -100 = all killed)
# Conditions: 10 µM unless noted
row,Compound,growth
1,Nc1nc(C(=O)N/N=C/c2ccc(N3CCOCC3)cc2)nn1-c1ccc(S(N)(=O)=O)cc1,101%
2,CCCNS(=O)(=O)c1ccc(Cl)cc1,105%
3,Cc1nc2sc(C(=O)Nc3cccc(Cl)c3C)c(N)c2cc1C(C)O (stereo not given),-18.7% (active)
4,CSC(=S)N/N=C(\C)c1ccccn1,-12.1% (active)
5,CC(=O)Oc1ccc(/C(=C(\C)c2ccc(Cl)cc2)c2ccc(OCCN3CCCCC3)cc2)cc1,27.4%
6,CC1(C)[C@@H](O[C@@H]2OC[C@@H](O[C@@H]3O[C@H](CO)[C@@H](O)[C@H](O)[C@H]3O[C@@H]3OC[C@@H](O)[C@H](O)[C@H]3O)[C@H](O)[C@H]2O[C@@H]2O[C@H](CO)[C@@H](O)[C@H](O)[C@H]2O)CC[C@]2(C)[C@H]3CC[C@]45OC[C@@]6(CC[C@](C)(C=O)C[C@H]64)[C@H](O)C[C@@]5(C)[C@]3(C)CC[C@@H]12,-58.6% (active)
7,CCOC(=O)Nc1ccc(-c2ccc3c(c2)NC(=O)/C3=C\c2ccc[nH]2)cc1,98.5%
8,Cc1ccc(Nc2nc(-c3cc(O)c(C)c(C)c3O)cs2)cc1,9.51% (active)
9,CN(Cc1ccccc1)c1nc(Cl)c(C2CC(c3ccc4c(c3)OCO4)=NN2c2cc(Cl)cc(Cl)c2)s1 (stereo not given),105%
10,CC(=O)[C@@H]1CC[C@]2(CO)CC[C@]3(C)[C@H](CC[C@@H]4[C@@]5(C)CCCNC(C)(C)[C@@H]5CC[C@]43C)[C@@H]12,136%
11,NS(=O)(=O)c1ccc(N2N=C(c3ccc(Br)cc3)CC2c2cn(-c3ccccc3)nc2-c2ccc(Cl)cc2)cc1 (stereo not given),89.6%
12,c1ccc(/C(=N\Nc2ccc3ccccc3n2)c2ccccn2)cc1,-29.8% (active)
13,CNC(=O)c1cc(Oc2ccc3c(c2)sc2nc(-c4cc(C(F)(F)F)cc(C(F)(F)F)c4)cn23)ccn1,45.7%
14,CC(=O)c1cc2c(cc1F)C(C)(C)CCC2(C)C,86.3%
15,O=C1C=CC(=O)N1c1cc(Cl)c(Cl)cc1Cl,80.4%
16,Cn1ccc(=O)nc1,105%
17,O=C(COc1ccc(/C=C2\Oc3ccc4ccccc4c3C2=O)cc1)c1ccc(Cl)cc1,86.5%
18,Fc1ccc2[nH]c3c(NCCCN4CCOCC4)ncnc3c2c1,109%
19,Cn1c2ccccc2c2c3[nH][nH]c(=O)c3c3c4ccccc4[nH]c3c21,4.77% (active)
20,O=C(CCc1nnc(Cn2cncn2)o1)c1nc2ccccc2[nH]1,108%

row,Compound,growth
1,CC(C)=CCCC(C)c1ccc(C)c2c1OCN(CCCCCO)C2 (stereo not given),51.7%
2,Cc1nc(C)c(C(=O)O)cc1C(=O)O,106%
3,CC[C@]1(O)CC2CN(CCc3c([nH]c4ccccc34)[C@@](C(=O)OC)(c3cc4c(cc3OC)N(C)[C@H]3[C@@](O)(C(=O)OC)[C@H](OC(C)=O)[C@]5(CC)C=CCN6CC[C@]43[C@@H]65)C2)C1 (stereo not given in full),2.87% (active)
4,COc1ccc(-c2cnc(-c3ccncc3-c3cccc(OC)c3)o2)cc1,0.0287% (active)
5,O=C(Nc1cccc(-n2ccc3c(NC(=O)c4ccccc4)nccc32)c1)Nc1cc(C(F)(F)F)cc(C(F)(F)F)c1,-17.6% (active)
6,NC(CSC(c1ccccc1)(c1ccccc1)c1ccc(Cl)cc1)C(=O)O (stereo not given),-40.5% (active)
7,CC(=O)c1c(O)c(C)c(O)c2c1OC1=CC(=O)C(C(C)=O)C(=O)C12C (stereo not given),45.4%
8,COc1cccc(-c2nn(-c3ccccc3)cc2-c2ccnc(-c3cccnc3)c2)c1,56.8%
9,CCN1C(=S)N(CC)C2C1NC(=S)N2/N=C/C=C/c1ccccc1OC (stereo not given),-46.4% (active)
10,COc1cc2nc(N3CCC[C@H](NC4=CC(=O)c5ccccc5C4=O)C3)nc(N)c2cc1OC,-64.6% (active)
11,O=C1NC(=O)c2c1c1c3ccccc3[nH]c1c1oc3ccc(F)cc3c21,99.5%
12,COc1cc2nc(Nc3cccc(F)c3)nc(Nc3cc(C)[nH]n3)c2cc1OC,-54% [20 µM] (active)
13,Cc1ccc2c(c1)C(C)Cc1c(Cl)ncnc1N2C (stereo not given),17.3%
14,CC#CC(=O)N1CCC[C@H]1c1nc(-c2ccc(C(=O)Nc3ccccn3)cc2)c2c(N)nccn12,130%
15,Cc1nc(Nc2ccc(N)cc2)c2ccccc2n1,62%
16,O=C(/C=C/c1ccc(Cl)cc1)c1ccccc1,99.9%
17,Cc1ccc(-c2cn3cc([N+](=O)[O-])ccc3n2)cc1,47.7%
18,CC1COCC(C)N1C1=C(Cl)C(=O)c2ccccc2C1=O (stereo not given),-19.5% (active)
19,O=C(/C=C1\C(=O)N(Cc2ccc([N+](=O)[O-])cc2)c2ccccc21)c1ccc(OCCN2CCCC2)cc1,17.5%
20,C=C(c1ccc(C(=O)O)c(F)c1)c1cc2c(cc1C)C(C)(C)C=CC2(C)C,86.3%
